PubChem BioAssay AID1030 (National Center for Advancing Translational Sciences (NCATS), 2008)
Among all 220,000 compounds or so, about 16,000 (7.3%) were called active. Not shown: some 25% with an inconclusive outcome. What follows is part of a selection rich in actives, with near analogues and random picks from the rest. Entries that show only a call come without a potency. Values without a mark were called inactive. Calls come from the whole dose curve; as a rule, active = well fitted inhibition curve with a large enough effect (not every such curve was filed as active); inconclusive = small, poorly fitted or top-dose-only effect, or another doubt; inactive = no such curve, though single readings can be large or run the other way.

Each molecule was assayed against Aldehyde dehydrogenase 1A1 (Homo sapiens) (UniProt P00352) (assay: qHTS Assay for Inhibitors of Aldehyde Dehydrogenase 1 (ALDH1A1)). Settings: Purified ALDH1A1, NADH fluorescence, propionaldehyde substrate; series mostly up to 75.3 µM.
Sequence of Aldehyde dehydrogenase 1A1 (Homo sapiens) (P00352 whole entry, looked up): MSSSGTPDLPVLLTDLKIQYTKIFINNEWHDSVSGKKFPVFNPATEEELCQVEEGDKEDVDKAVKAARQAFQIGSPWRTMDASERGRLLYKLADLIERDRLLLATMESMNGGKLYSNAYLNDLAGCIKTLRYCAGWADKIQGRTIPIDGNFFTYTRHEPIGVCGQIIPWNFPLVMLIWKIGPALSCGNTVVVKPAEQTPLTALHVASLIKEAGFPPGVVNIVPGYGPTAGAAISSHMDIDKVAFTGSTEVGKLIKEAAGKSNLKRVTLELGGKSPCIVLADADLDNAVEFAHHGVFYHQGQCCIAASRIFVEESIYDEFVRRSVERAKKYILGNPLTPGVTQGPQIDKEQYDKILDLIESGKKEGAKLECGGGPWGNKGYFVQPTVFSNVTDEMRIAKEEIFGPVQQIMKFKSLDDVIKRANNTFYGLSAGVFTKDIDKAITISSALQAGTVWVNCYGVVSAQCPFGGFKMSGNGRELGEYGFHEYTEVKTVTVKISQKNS
Potency is the fitted concentration of half-maximal effect.

SMILES | Potency | activity, negative = inhibition
Cc1ccccc1NC(=O)NNC(=O)OC(C)(C)C | inactive | –
C=CC1=C2C=C(C3CC3)N(CC(C)C)C=C2C(=O)C(C)(OC(=O)c2ccco2)C1=O (centres undefined) | – | -1.97% [at 13.5 µM]
Cc1nn2cc(-c3ccc(Cl)cc3)cnc2c1Br | inactive | –
O=C(CC12CC3CC(CC(C3)C1)C2)NCc1ccco1 | inactive | –
COCCn1c(CN(Cc2ccccc2)Cc2ccccc2)nc2c1c(=O)n(C)c(=O)n2C | inactive | –
COc1ccc(/C=C(/NC(=O)c2ccc(C)cc2)c2nc3ccccc3[nH]2)cc1OC | inactive | –
O=C(CSc1nnc(-c2ccncc2)n1C1CCCCC1)Nc1ccccc1 | inactive | –
Nc1cc(=O)nc(SCc2ccccc2)n1Cc1ccco1 | inactive | –
O=C(O)Cc1ccc(NC(=O)c2cccs2)cc1 | inactive | –
CC1(C)Cc2cccc(OCC(=O)N3CCN(c4ccc([N+](=O)[O-])cc4)CC3)c2O1 | 10 µM (active) | –
Cc1ccc(NC(=O)N2CCC(c3nc4c(nnn4Cc4c(F)cccc4Cl)c(=O)[nH]3)CC2)cc1 | 15.8 µM (active) | –
COc1ccc(C)cc1NC(=O)CSc1nnc(CC(=O)Nc2ccccc2F)n1C | inactive | –
Cc1c(NC(=O)CCCOc2ccccc2)cccc1[N+](=O)[O-] | inactive | –
OC(CN=c1sc2ccccc2n1CC(O)COc1ccccc1)COc1ccccc1 (centres undefined) | 2.82 µM (active) | –
Cc1cccc(OC(=O)c2sc3ncn(C)c(=O)c3c2C)c1 | inactive | –
Cc1nnnn1/C(=C\c1ccccc1)C(=O)OCC(=O)N1CC2(C)CC1CC(C)(C)C2 (centres undefined) | 4.47 µM (active) | –
O=C(NCc1csc(-c2cccs2)n1)C1CC1 | inactive | –
c1ccc(CN2CCC(N=C3NN=C(c4ccc5c(c4)OCCO5)CS3)CC2)cc1 | inactive | –
O=C(CSc1c2c(nc3ccc(Cl)cc13)CCCC2)NCc1ccco1 | inactive | –
CCn1nnc(NC(=O)c2c(OC)cccc2OC)n1 | inactive | –
COCCn1nnnc1C(c1ccccc1Cl)N1CCN(c2ccccc2OC)CC1 (centres undefined) | inactive | –
CCn1c(SCC(=O)Nc2ccc3c(c2)OCCO3)nc2c(c1=O)SC(C)C2 (centres undefined) | inactive | –
C/C(=C\C(=O)c1ccccc1)Nc1cccc(O)c1 | inactive | –

SMILES | Potency | activity, negative = inhibition
CNC(=S)N/N=C/c1ccc(N2CCOCC2)s1 | 8.91 µM (active) | –
O=C(NCC1COc2ccccc2O1)C1(c2ccccc2)CCCC1 (centres undefined) | inactive | –
CC(C)=CCC[C@]1(C)[C@@H](CC=C(C)C)C[C@@]2(CC=C(C)C)C(=O)[C@]1(C(=O)C(C)C)C(=O)C(CC=C(C)C)=C2O | inactive | –
COCCNc1cc(NCCOC)c([N+](=O)[O-])cc1[N+](=O)[O-] | inactive | –
Cn1ncc(N2CCN(S(=O)(=O)c3ccc(Br)cc3)CC2)c(Cl)c1=O | inactive | –
O=C(CCN1C(=O)/C(=C/c2cccs2)SC1=S)NNC(=O)c1cccc(O)c1 | inactive | –
CCS(=O)(=O)C1=NSC2=NC(=O)/C(=C\c3cc(C)n(-c4cccc(OC)c4)c3C)C(=N)N21 | 20 µM (active) | –
O=C(c1ccccc1Cl)N(Cc1ccccc1F)N1C(=O)CCCC1=O | inactive | –
NS(=O)(=O)c1ccc(NC(=O)COC(=O)c2ccco2)cc1 | inactive | –
Clc1ccc(CN2CCN(/N=C/c3cccnc3)CC2)cc1 | inactive | –
Cc1cc(NC(=O)CSc2nc3cc(Cl)ccc3c(=O)n2Cc2ccco2)no1 | inactive | –
COc1ccc(Br)c2c1C(=O)CC2 | inactive | –
CCOn1c(=O)c(=O)n(O)c2ccccc21 | inactive | –
NC(=O)COC(=O)c1sc2cc(F)ccc2c1Cl | inactive | –
O=C(N/N=C/c1ccccn1)c1ccc(S(=O)(=O)N2CCCCCC2)cc1 | inactive | –
Cc1ccc(/C=C(\C#N)C(=O)Nc2cccc3ncccc23)o1 | 8.91 µM (active) | –
CCOC(=O)c1sc(NC(=O)CSc2ncccn2)c(C#N)c1C | 28.2 µM (active) | –
Cc1ccc(-c2csc(NC(=O)c3cnccn3)n2)cc1C | inactive | –
COc1ccc(CC(=O)N[C@@H](CCSC)c2nc3ccccc3[nH]2)cc1 | 8.91 µM (active) | –
CN1C(=O)C(CC(=O)Nc2ccccc2)S/C1=N/c1nccs1 (centres undefined) | inactive | –
O=C(CSc1nc2cc3c(cc2c(=O)n1CCC1=CCCCC1)OCO3)NCc1ccco1 | inactive | –
C=CCN1C(=O)C(O)(CC(=O)c2ccc(Cl)cc2)c2ccccc21 (centres undefined) | 0.447 µM (active) | –
CC1(C)CC(=O)C(N=Nc2ccc(S(=O)(=O)N3CCCCCC3)cc2)=C(O)C1 | 2.51 µM (active) | –

SMILES | Potency | activity, negative = inhibition
COc1ccc(CC2(CO)CCN(Cc3cnn(C)c3)CC2)cc1 | inactive | –
Fc1ccc2nc(N3CCCCC3)sc2c1 | inactive | –
CCc1cc(C(=O)c2ccc(OC)cc2)c(NC(=O)CN2CCN(C)CC2)s1 | inactive | –
O=C1/C(=C\c2cccnc2)CN(Cc2ccccc2)C/C1=C\c1cccnc1 | 7.94 µM (active) | –
NC(=O)COc1ccc(C23CC4CC(CC(C4)C2)C3)cc1 | inactive | –
Cc1onc(-c2ccccc2)c1C(=O)N=C(N)c1ccc(Cl)cc1 | inactive | –
COc1cccc(C2c3[nH]c4ccccc4c3CCN2Cc2cccc(C)n2)c1 (centres undefined) | inactive | –
COc1ccc(C(=S)Nc2ccccc2)cc1 | inactive | –
Cc1ccc(NC(=O)C(=O)NCc2ccco2)c(C)c1 | inactive | –
COc1cc(NC(=O)COC(=O)c2cnc(C)cn2)c(C)cc1[N+](=O)[O-] | inactive | –
Cc1cccc(N2C(=O)SC(N(CC(=O)O)c3cccc(C)c3)C2=O)c1 (centres undefined) | 14.1 µM (active) | –
Cc1ccc(NC(=O)OCCNC(=O)c2ccncc2)cc1 | inactive | –
Cc1c(C(=O)Nc2cccc(Cl)c2)cn2c(nc3ccccc32)c1C#N | inactive | –
Cc1ccc(S(=O)(=O)N2CCCC2C(=O)OCc2nc3sc(C)c(C)c3c(=O)[nH]2)cc1 (centres undefined) | inactive | –
CCCCN(CC(=O)NC(C)(C)C)C(=O)C(=O)Nc1ccc2c(c1)OCCO2 | inactive | –
CCOc1ccc2nc(/N=C/c3nc(-c4ccccc4)oc3O)sc2c1 | inactive | –
CC1(C)CC(=O)C(N=Nc2c(F)cccc2F)=C(O)C1 | 12.6 µM (active) | –
COCCCNC(=S)NNC(=O)C(O)(c1ccccc1)c1ccccc1 | inactive | –
C=C(C)Cn1c(N2CCCC2)nc2c1c(=O)[nH]c(=O)n2C | inactive | –
COC(=O)c1ccc(N(CC(=O)NC2CCCC2)C(=O)CNC(=O)c2ccco2)cc1 | inactive | –
COc1ccc(C/C(N)=N/OC(=O)c2ccco2)cc1OC | inactive | –
C1CC1Cc1noc(CN2CCN(CC3CC3)CC2)n1 | inactive | –
COc1cccc(CN2CCNC(=O)C2CC(=O)N(C)CCc2ccccn2)c1 (centres undefined) | inactive | –
